Assay results as given in PubChem BioAssay (NCI).
The panel holds about 79,000 compounds, 15% with a hit somewhere; the sample as a whole holds those more often. Unmarked numbers belong to inactive results. Rule as the data show it: active = growth inhibition above about 70%; inactive = the rest.

assay: NCI Yeast Anticancer Drug Screen. Data for the mlh1 rad18 strain (AID 175); settings: S. cerevisiae mlh1 rad18 strain growth inhibition; at 50.0 µM; active compounds read high
Method: Growth inhibition of yeast strains with defined genetic alterations is measured as a screen for potential anti-cancer activity. Selected strains with alterations in DNA damage repair or cell cycle control were exposed to compounds and growth inhibition was measured relative to vehicle treated controls. The strain used in this assay is mlh1 rad18

SMILES | growth inhibition
CCCOC1OC(CS(=O)(=O)O)C(OC(C)=O)C(OC(C)=O)C1OC(C)=O (stereo not given) | 5.95%
O=C(Nc1ccccc1)Nc1ccccc1C(=O)O | -31.3%
CN1COc2c3c(c4ccccc4c2C1)CN(C)CO3 | -0.3%
CC(C)S1=C2C(=O)CC(C)(C)CC2=Nc2ccccc21 (stereo not given) | -27.9%
O=C(O)c1nc(-c2ccccc2)[nH]c1C(=O)O | 24.4%
Cc1ccc2nc(Nc3nc(C)cc(C)n3)[nH]c2c1 | -11.9%
Clc1ccc(CSC2=NCCN2)cc1Cl | 12.8%
COc1ccc(C(Nc2ccccn2)c2cc(C(C)(C)C)cc(C(C)(C)C)c2O)cc1 (stereo not given) | 38.8%
O=c1n(-c2ccccc2)c(=O)n2n1C1C3C4C3C2C2(F)C4C12 (stereo not given) | 9.6%
O=C1C2Nc3ccccc3N=C2OC1c1cccc([N+](=O)[O-])c1 (stereo not given) | 24.2%
CCOc1ccc(OCC)c(NC(C)=O)c1 | -3.6%
O=[N+]([O-])c1cccc(SNSc2cccc([N+](=O)[O-])c2)c1 | 23.8%
O=C(/C=C/c1ccccc1)NC(Cc1ccccc1)C(=O)O (stereo not given) | -12.2%
COc1ccc(C(=O)O)cc1 | -4.25%
OC(c1ccccc1)C1CC2C=CC1C2 (stereo not given) | 2.6%
O=C(CCN1CCCCC1)C(O)(c1ccccc1)c1ccccc1 | 14.2%
CC(=O)CC(=O)N1CCCCCC1 | 25.1%
O=S(=O)(OCC1CC2C=CC1C2)c1ccc(Br)cc1 (stereo not given) | 3.65%
CC(O)(c1ccc(OCCC[N+](C)(C)C)cc1)C(C)(O)c1ccc(OCCC[N+](C)(C)C)cc1 (stereo not given) | -27.6%
c1ccc(N=C(Nc2ccccc2)N2CCCCC2)cc1 | -21.6%

SMILES | growth inhibition
COc1cccc(NC(=O)CSc2nnc(-c3ccc(NC(C)=O)cc3)o2)c1 | -16.9%
COC(=O)c1cc2c(o1)Sc1ccccc1NC2=O | 10.7%
N#C/C(=C\C1CCCC([N+](=O)[O-])C1)C1CCC([N+](=O)[O-])CC1 (stereo not given) | 2.85%
Cn1c(=O)c2nc3c(=O)n(C)c(=O)n(CC(N)=O)c3nc2n(C)c1=O | 21.4%
O=C(O)CNC(=O)C(Cc1ccccc1)NC(=O)CNC(=O)C(CSC(c1ccccc1)c1ccccc1)NC(=O)C(CSC(c1ccccc1)(c1ccccc1)c1ccccc1)N1C(=O)c2ccccc2C1=O (stereo not given) | 11%
O=[N+]([O-])c1ccc(C2SCc3nc4ccccc4n32)cc1 (stereo not given) | -2.65%
Cc1ccc(S(=O)(=O)Oc2c(Cl)cc(Cl)cc2Cl)cc1 | 29.8%
CCOC(=O)Nc1ccc(C(=O)OCC)cc1 | 13.7%
COc1cc(/C=C/C(=O)c2sc(-n3nc(-c4ccccc4)cc3-c3ccccc3)nc2C)ccc1O | -10%
Cc1cc2nc3c(C(OC4OC(CO)C(O)C(O)C4O)C(O)CO)nn(-c4ccccc4)c3nc2cc1C (stereo not given) | 0.75%
O=[N+]([O-])c1ccc(N(CCO)CCO)nc1 | -17.8%
COc1cccc2c(NCCCCCO[N+](=O)[O-])cc[n+](C)c12 | 29.1%
CCOC(=O)c1ccc(NC(=O)Nc2cc(Cl)ncn2)cc1 | -6.15%
CCc1ccc(N=Nc2c(F)c(F)c(N(C)C)c(F)c2F)cc1 | -1.25%
Cc1cccc(S(=O)(=O)c2ccccc2)c1 | 18.6%
CC1(O)Oc2c(cc(C(C)(C)C)cc2C(C)(C)C)C1=O (stereo not given) | 42.6%
C/C(=N\NC(N)=S)c1ccc(/C(C)=N/NC(N)=S)cc1 | -19.6%
O=C(O)c1ccccc1C(=O)OCC1CCCc2ccccc21 (stereo not given) | 46%
CC(=O)C1SCC[S+]1C (stereo not given) | -10.8%
CCCCCCCCCOc1ccc2ccccc2c1 | -4.5%
